“And” between values parts separate entries of the source, which are not always exact repeats. Equal entries are not always repeated. ± gives the standard deviation of the averaged measurements.
Assays:
Settings in all cases: concentration: 10 µM; 24 h
HCC1569 [1] = assay: cell number relative to DMSO (% of DMSO); higher = more cells (less growth inhibition / toxicity)
Method in brief: (§1)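 For HCC1569 and TDF cells, compounds at 10 µM were applied for 24 h at 37 °C in triplicate in 384-well plates. Cells were fixed in 3.7% formaldehyde, stained for H1.0 and with DAPI, and imaged at ×10 over six fields per well. The endpoint, H1.0 nuclear intensity or cell number, is shown as percent of the plate control using the median of replicates. Positional effects were smoothed for HCC1569 only.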

TDF [2] = assay: as above
Method in brief: as §1

TDF [3] = assay: H1.0 immunofluorescence intensity relative to DMSO (% of DMSO); higher = stronger H1.0 induction, active = 120 or more
Method in brief: as §1

HCC1569 [4] = assay: H1.0 immunofluorescence intensity relative to DMSO (% of DMSO); higher = stronger H1.0 induction, active = 140 or more
Method in brief: as §1
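For H1.0 immunofluorescence intensity relative to DMSO in this document: TDF is a line of transformed human dermal fibroblasts of mesenchymal origin.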
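For cell number relative to DMSO in this document: TDF denotes transformed human dermal fibroblasts of mesenchymal origin.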

| Structure (SMILES) | cell number (HCC1569 [1]) | cell number (TDF [2]) | H1.0 immunofluorescence intensity (TDF [3]) | H1.0 immunofluorescence intensity (HCC1569 [4]) |
| --- | --- | --- | --- | --- |
| COC1=CC(C)C2CC3OC(=O)CC4C(C)=C(OC)C(=O)C(C2(C)C1=O)C34C (stereo not drawn) [Quassin] | 101 | 89.6 | 96.8 (inactive) | 94.8 (inactive) |
| CNCC(O)c1ccc(O)c(O)c1.O=C(O)C(O)C(O)C(=O)O (single isomer, unassigned; (-)) [(-)-Epinephrine bitartrate] | 100 | 107 | 90.8 (inactive) | 82.3 (inactive) |
| CCc1nn(CCCN2CCN(c3cccc(Cl)c3)CC2)c(=O)n1CCOc1ccccc1 | 92.2 | 95 | 95.3 (inactive) | 122 (inactive) |
| CC(N)=NCCC[C@H](N)C(=O)O.Cl [L-N5-(1-Iminoethyl)ornithine hydrochloride] | 101 | 108 | 92.8 (inactive) | 93.3 (inactive) |
| O=C(O)CN(CCOCCOCCN(CC(=O)O)CC(=O)O)CC(=O)O | 99.4 | 105 | 90.3 (inactive) | 88.9 (inactive) |
| CC(N)(Cc1ccc(O)c(O)c1)C(=O)O (racemic) | 101 | 101 | 90.9 (inactive) | 98.2 (inactive) |
| CCC(=O)N1CCN(C(=O)c2ccccc2)CC1 | 106 | 111 | 94.2 (inactive) | 89.3 (inactive) |
| O=C(NC(Cc1cc(=O)[nH]c2ccccc12)C(=O)O)c1ccc(Cl)cc1 (stereo not drawn) [Rebamipide] | 104 | 99.7 | 93.2 (inactive) | 105 (inactive) |
| CCCCCC(O)C=CC1OC(O)CC(O)C1CC=CCCCC(=O)O (stereo not drawn) [Thromboxane B2] | 96.2 | 95.2 | 102 (inactive) | 97.9 (inactive) |
| O=C(O)CNC(=O)C(CS)Cc1ccccc1 (racemic) [DL-Thiorphan] | 105 | 95.5 | 93.4 (inactive) | 96.1 (inactive) |
| COc1c(N2CC3CCCNC3C2)c(F)cc2c(=O)c(C(=O)O)cn(C3CC3)c12.Cl (stereo not drawn) [Moxifloxacin.HCl] | 101 | 122 | 96.7 (inactive) | 97.9 (inactive) |
| Nc1ncnc2c1nc(Sc1ccc(Cl)cc1)n2C1OC2COP(=O)([O-])OC2C1O.[Na+] (stereo not drawn) [8-(4-Chlorophenylthio)-cAMP sodium] | 104 | 106 | 93.1 (inactive) | 85.1 (inactive) |
| O=C(O)c1cc(=O)cc(C(=O)O)[nH]1 [Chelidamic acid] | 98.8 | 109 | 90 (inactive) | 96.3 (inactive) |
| FC(F)(F)c1cc(NC(=S)Nc2ccc(Br)cc2-c2nn[nH]n2)cc(C(F)(F)F)c1 | 90.3 | 85.6 | 90.2 (inactive) | 120 (inactive) |
| CCCc1c(OCCCCc2nn[nH]n2)ccc(C(C)=O)c1O | 104 | 101 and 110 | 97.5 (inactive) and 94.5 (inactive) | 105 (inactive) |
| NC1CONC1=O [D-Cycloserine] | 98.8 | 96.8 | 97.5 (inactive) | 92.1 (inactive) |
| COc1ccc(CN(CCN(C)C)c2ccccn2)cc1.O=C(O)C=CC(=O)O [Mepyramine maleate] | 106 | 94.8 | 92.3 (inactive) | 100 (inactive) |
| N#Cc1c(NC(=O)c2cccc3ccccc23)sc2c1CCCC2 [JNK Inhibitor IX] | 62.6 | 9.56 | 163 (active) | 170 (active) |
| N[C@@H](CCCC(=O)O)C(=O)O [L-2-aminoadipic acid] | 105 | 109 | 99.8 (inactive) | 93.6 (inactive) |
| O=C(O)Cc1c[nH]c2ccc(O)cc12 [5-Hydroxyindolacetic acid] | 104 | 99.5 | 99.9 (inactive) | 97.9 (inactive) |
| CCCCCC(O)C=CC=CCCCCCCCC(=O)O (stereo not drawn) | 96 | 97.2 | 96.4 (inactive) | 101 (inactive) |
| Br.Oc1ccc(C2CNCCc3c2cc(O)c(O)c3Cl)cc1 (stereo not drawn) [Fenoldopam bromide] | 103 | 100 | 86.4 (inactive) | 99.2 (inactive) |
| CCOc1ccc(C(Nc2ccccn2)c2ccc3ccc(C)nc3c2O)cc1C (stereo not drawn) | 87.7 | 84.1 | 94.8 (inactive) | 115 (inactive) |
| COc1ccc(/C=C\c2cc(OC)c(OC)c(OC)c2)cc1O [2-methoxy-5-[(Z)-2-(3,4,5-trimethoxyphenyl)ethenyl]phenol] | 61.6 | 11.5 | 179 (active) | 162 (active) |
| COCCOC(=O)C1=C(C)NC(C)=C(C(=O)OC(C)C)C1c1cccc([N+](=O)[O-])c1 (stereo not drawn) [Nimodipine] | 100 ± 2.9 | 106 ± 3.4 | 91.6 (inactive) | 104 (inactive) |
| Cc1ccccc1-n1c(Cn2nc(-c3cccc(O)c3)c3c(N)ncnc32)nc2cccc(C)c2c1=O | 96.9 | 95.1 | 97.7 (inactive) | 103 (inactive) |

| Structure (SMILES) | cell number (HCC1569 [1]) | cell number (TDF [2]) | H1.0 immunofluorescence intensity (TDF [3]) | H1.0 immunofluorescence intensity (HCC1569 [4]) |
| --- | --- | --- | --- | --- |
| COc1cc(C2CC(=O)c3c(O)cc(O)cc3O2)ccc1O (stereo not drawn) [Homoeriodictyol] | 97.9 | 99.7 | 99 (inactive) | 88.7 (inactive) |
| CCCCCCCCCCCCCCCC(=O)OCC=C(C)C=CC=C(C)C=CC1=C(C)CCCC1(C)C [Retinyl palmitate] | 101 | 99.2 | 93.8 (inactive) | 101 (inactive) |
| NC(Cn1ccc(=O)c(O)c1)C(=O)O [L-Mimosine] | 101 | 86.3 | 105 (inactive) | 102 (inactive) |
| COc1cc(=O)n(C)c2c(OCC(O)C(C)(C)O)cccc12 (stereo not drawn) [Foliosidine] | 103 | 112 | 93.5 (inactive) | 93.7 (inactive) |
| Cl.Cl.c1ccc2c3c([nH]c2c1)C1C2CCC(C4CCCNC42)N1CC3 (stereo not drawn) | 99.8 | 100 | 97.2 (inactive) | 101 (inactive) |
| CCC1Cc2cc(O)ccc2C2=C1c1ccc(O)cc1CC2CC [(R,R)-cis-Diethyl tetrahydro-2,8-chrysenediol] | 87.5 | 110 | 87.9 (inactive) | 107 (inactive) |
| NS(=O)(=O)c1ccc(-n2nc(C(F)(F)F)cc2-c2ccc(Cl)cc2)cc1 | 90.5 | 104 | 90.5 (inactive) | 90.7 (inactive) |
| Cc1[nH]c(=O)c(C#N)cc1-c1ccncc1 [Milrinone] | 103 ± 3.6 | 108 ± 13 | 92.3 (inactive) | 103 (inactive) |
| NC(CS(=O)O)C(=O)O [L-Cysteinesulfinic Acid] | 102 | 113 | 96.7 (inactive) | 92.3 (inactive) |
| Cc1ccccc1CNc1ncnc2c1ncn2C1OC(CO)C(O)C1O (stereo not drawn) [Metrifudil] | 97 | 94.5 | 93.7 (inactive) | 91.4 (inactive) |
| CC(C)(C)c1cc(O)ccc1O [tert-Butylhydroquinone] | 104 | 97.2 | 96.4 (inactive) | 89.1 (inactive) |
| CC(=O)OC1(C(C)=O)CCC2C3C=C(C)C4=CC(=O)CCC4(C)C3CCC21C (stereo not drawn) [Megestrol Acetate] | 106 | 96.9 | 98.9 (inactive) | 104 (inactive) |
| Cc1c(-c2cnccn2)ssc1=S [Oltipraz] | 105 | 101 | 97.9 (inactive) | 114 (inactive) |
| O=C(Nc1ccc(-c2cn[nH]c2)cc1)C1COc2ccccc2O1 (stereo not drawn) [Rho Kinase Inhibitor V] | 107 | 109 | 87.7 (inactive) | 101 (inactive) |
| Cc1scc2c1N(C(=O)CN1CCN(C)CC1)c1ccccc1NC2=O.Cl.Cl [Telenzepine dihydrochloride] | 107 | 94 | 99.8 (inactive) | 104 (inactive) |
| CC(C)NNC(=O)c1ccncc1.O=P(O)(O)O [Iproniazid phosphate] | 116 | 119 | 93.8 (inactive) | 85 (inactive) |
| CC1CCC(C(C)(C)O)CC2=C1CCC2C (single isomer, unassigned; (-)) [(-)-Guaiol] | 99.2 | 102 | 102 (inactive) | 106 (inactive) |
| Br.Br.N=C(N)SCCc1cnc[nH]1 [Imetit dihydrobromide] | 103 | 103 | 94.8 (inactive) | 80.5 (inactive) |
| O=C(C=Cc1ccc(O)c(O)c1)c1ccc(OC2OC(CO)C(O)C(O)C2O)c(O)c1O (stereo not drawn) [Marein] | 99.4 | 108 | 92 (inactive) | 91.5 (inactive) |
| COc1ccc2[nH]c(I)c(CCNC(C)=O)c2c1 [2-Iodomelatonin] | 100 | 111 | 92 (inactive) | 93.2 (inactive) |
| Oc1cc2c(cc1O)C(c1ccccc1)CNCC2 (racemic) | 101 | 113 | 92.2 (inactive) | 93.5 (inactive) |
| CC(C)COCC(CN(Cc1ccccc1)c1ccccc1)N1CCCC1.Cl (stereo not drawn) [Bepridil hydrochloride] | 99.7 | 103 | 92.8 (inactive) | 88.7 (inactive) |
| Cc1ccccc1C(C(=O)NC1CCCCC1)N(C(=O)Cn1ccnc1C)c1cccc(F)c1 (stereo not drawn) | 94.3 | 106 | 95.3 (inactive) | 105 (inactive) |
| Cl.NCCCCC(=O)O [5-Aminovaleric acid hydrochloride] | 102 | 107 | 96.1 (inactive) | 91.6 (inactive) |
| Cc1ccc(C(=O)COC(=O)c2cccc(NC(=O)c3ccc([N+](=O)[O-])cc3[N+](=O)[O-])c2)cc1 | 76.5 | 67.7 | 110 (inactive) | 152 (active) |
| CCCCCCCCCC(=O)OCC(CO)OC(=O)CCCCCCCCC (stereo not drawn) [1,2-Didecanoyl-glycerol (10:0)] | 102 | 98.8 | 98.3 (inactive) | 101 (inactive) |
